Out of some 410,000 compounds screened, about 18,000 (4.4%) were called active. Inconclusive results (about 7%) are left out. Many of the other results were omitted from the sample, so actives are more common in it than they were. Unmarked numbers belong to inactive results. Cut-off read from the data, not from the text of the source: active = activity change below about -60%; inconclusive = no clear call, values can overlap the other calls; inactive = above about -39%.

Among the data in PubChem BioAssay AID1259415 (National Center for Advancing Translational Sciences (NCATS), 2018) are activity change, negative = inhibition values, retold here.
% is set by controls: 0 for no effect and ±100 for the full control effect.

The nature of the assay: qHTS Assay for inhibitors of the human cytomegalovirus (HCMV). The conditions noted are these: HFF cells, HCMV-luciferase reporter, 72 h; at 57.5 µM; active compounds read low. The essentials:
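HFF cells seeded 16 h at 37C, treated with compounds, infected with luciferase-reporter HCMV at MOI 1 PFU/cell; luciferase read at 72 h post infection, normalized to buffer-only and Salinomycin controls.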
Background: qHTS replaces the single test concentration by a dilution series.
As for `Cc1ccc2nc(COc3cccc(NC(=O)c4ccccc4Cl)c3)cc(=O)n2c1`, the activity change, negative = inhibition was 0.182%.

In the case of `CCn1nnc(NC(=O)c2cc(Cl)c(OC)c(Cl)c2)n1`, the activity change, negative = inhibition is 16.3%.

As to `COc1ccccc1CC1(C)C(=O)Nc2ccc(OC(F)(F)F)cc21` (stereo not given), the activity change, negative = inhibition is -18.7%.

In the case of `O=C(CSc1ncc(-c2ccccc2)[nH]1)Nc1ccc(F)cc1F`, the activity change, negative = inhibition was -18.3%.

In the case of `COc1nc(OC)nc(N(C)CCO)n1`, the activity change, negative = inhibition was -12.6%.

As to `N#C/C(=C\c1cccc(F)c1)c1nc(-c2cc3c(ccc4ccccc43)oc2=O)cs1`, the activity change, negative = inhibition was 1.4%.

Take `Cc1nc2sc(C)c(C)n2c(=O)c1S(=O)(=O)NCCc1ccc(Cl)cc1`: the activity change, negative = inhibition is 6.07%.

As to `O=S(=O)(c1ccc2nc(N3CCN(c4cccc(Cl)c4)CC3)ccc2c1)N1CCCCC1`, the activity change, negative = inhibition was 6.51%.

As for `CCOc1ccc(CCNC(=O)c2cc3c(=O)n(C)c4ccccc4c3n2C)cc1`, the activity change, negative = inhibition was -15.3%.

With `Cc1cccc(-n2c(=O)c3c(c4cc(C)ccc4n3C)n(CC(=O)Nc3ccccc3Cl)c2=O)c1`, the activity change, negative = inhibition is -1.31%.

For the compound `C=CCSc1nsc(NC(=O)Nc2cccc(C(C)=O)c2)n1`, the activity change, negative = inhibition is -101% (active).

For the compound `Cc1cccc(NC(=O)Cn2c(C(F)(F)F)nc3ccccc32)c1C`, the activity change, negative = inhibition was -9.72%.

Consider `COc1cccc(N2CCN(CC(=O)Nc3ccnn3C3CCCC3)CC2)c1`, for which the activity change, negative = inhibition is -60.5% (active).

On to `COc1cccc(NC(=O)N2CCC(NC(=O)C(Cc3cccc(C)c3)NC(C)=O)CC2)c1` (stereo not given), for which the activity change, negative = inhibition is -66.8% (active).

Take `Cc1cccc(NC(=O)C2CCCN2S(=O)(=O)c2cccc3nsnc23)c1C` (stereo not given): the activity change, negative = inhibition was 31.6%.

In the case of `CCCCc1nn2c(=O)cc(COC(=O)c3cccc(NC(=O)COc4ccccc4)c3)nc2s1`, the activity change, negative = inhibition is 31.4%.

As to `Cc1cccc(CC(=O)Nc2cccc(-c3cn4cccnc4n3)c2)c1`, the activity change, negative = inhibition was 10%.

Consider `CCC(C)NCC(=O)Nc1ccc([N+](=O)[O-])cc1C(=O)Nc1ccccc1F` (stereo not given), for which the activity change, negative = inhibition is 20.4%.

Consider `Cc1cccc(CN2CCN(C3CN(Cc4cn(Cc5cc(C)cc(C)c5)nn4)S(=O)(=O)C3)CC2)c1` (stereo not given), for which the activity change, negative = inhibition is -101% (active).

With `FC(F)(F)c1cc(Nc2nc3ccccc3c3nncn23)ccc1Cl`, the activity change, negative = inhibition is -13.6%.

On to `CCCCCCn1nnc2sc(-c3ccccc3)cc2c1=O`, for which the activity change, negative = inhibition is 15.8%.

Regarding `COc1cccc(-c2cc(C(=O)Nc3ccc(C)cc3)[nH]n2)c1`, the activity change, negative = inhibition is 11.2%.

Regarding `COc1ccc(C)cc1Nc1n[n+](-c2ccccc2)c(-c2cccc(Cl)c2Cl)s1`, the activity change, negative = inhibition is 8%.

Take `Cc1cc(C(=O)Nc2cccc(C(F)(F)F)c2)c2c(C)nn(-c3cccc(F)c3)c2n1`: the activity change, negative = inhibition was -98.1% (active).

For `CCOc1ccc(CN2CCN(Cc3ccon3)CC2CCO)cc1` (stereo not given), the activity change, negative = inhibition was 3.47%.
